AMA1 RON2 block = qHTS for Inhibitors of AMA1-RON; Towards Development of Antimalarial Drug Lead: Primary Screen; Plasmodium falciparum AMA1 (3D7) - RON2 peptide interaction; AlphaScreen AMA1-biotinylated RON2 peptide binding; Potency, µM (titrated, usually from 58.2 µM), inactives show at the highest dose activity change, negative = inhibition, actives largely listed as inhibitors; AID 720542, 2013; hit rate 0.2% among 360,000;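 also: potency is read from the fitted curve at half-maximal effect; 0% = vehicle wells and -100% = peptide control; nearly all actives have a fitted effect of over 45% in size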
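AMA1 (3D7) with his tag at 25 nM final met compounds first, then biotinylated RON2 peptide at 25 nM; detection used donor plus acceptor beads, 10 µg/mL apiece, read by AlphaScreen after 30 min at room temperature.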
Pf growth 96h = Primary qHTS for delayed death inhibitors of the malarial parasite plastid, 96 hour incubation | Potency, µM (top dose mostly 28.7 µM), inactives show at the highest dose activity change, negative = inhibition, most hits filed as inhibitors | hit rate 6.9% among 320,000 | P. falciparum luciferase reporter growth, 96 h; also: potency is read from the fitted curve at half-maximal effect; % is scaled to controls: 0 for no effect and ±100 for the full control effect
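Infected RBCs, 2% Hct / 0.05% parasitemia final; luciferase-reporter P. falciparum; cpd 96 h, 37 C, 5% CO2; luciferase detection reagent; luminescence.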
SARS PLP yeast = qHTS of Yeast-based Assay for SARS-CoV PLP | Potency, µM (doses to about 32.9 µM), for the others: at the top dose activity, positive = growth rescue, actives largely listed as activators | S. cerevisiae expressing SARS-CoV PLpro, growth rescue | hit rate 0.19% among 330,000; calls by dose curve; also: potency is read from the fitted curve at half-maximal effect; 0% is about no effect; nearly all actives have a fitted effect of over 55% in size
CHX counter = Cycloheximide Counterscreen for Small Molecule Inhibitors of Shiga Toxin. cell reporter, cycloheximide protein synthesis inhibition counterscreen. max response, %. hit rate 12% among 300,000. AID 2314, 2010; in the data active = max response mostly above about 13%, no sharp cut-off; inactive = mostly below about 14%; also: read at 38.3 µM for the half of the compounds with a filed dose; 0% is about no effect
Shiga toxin inh = A qHTS for Small Molecule Inhibitors of Shiga Toxin; AID 2315, 2010; hit rate 9.2% among 290,000; inhibition, % at 38.7 µM; Vero cells, Shiga toxin protein synthesis inhibition reporter; in the data active = inhibition mostly above about 28%, no sharp cut-off; inactive = mostly below about 43%; also: 0% is about no effect
Pf growth 48h = Primary qHTS for delayed death inhibitors of the malarial parasite plastid, 48 hour incubation; P. falciparum luciferase growth in erythrocytes, 48 h; Potency, µM (series often up to 28.7 µM), for inactives: at the highest dose activity change, negative = inhibition, most hits filed as inhibitors; hit rate 5.9% among 310,000; AID 504832, 2011; also: potency is read from the fitted curve at half-maximal effect; % is scaled to controls: 0 for no effect and ±100 for the full control effect
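Luciferase-expressing parasites in RBCs, 2% Hct / 0.1% parasitemia final; RPMI 1640 + 0.5% Albumax; 37 C, 5% CO2, one generation; luminescence read-out, lower signal = inhibition.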
The depositor's hits bear a star; ? = inconclusive; nt = no result shown; ! = not active in a repeat; [ ] = remark or other dose. Sampled rows, rich in hits. Any-hit rate of the full collection: about 19%. Unless noted, calls follow the shape of the dose curve; as a rule, active = well fitted curve in the direction sought with a large enough effect; inconclusive = small, poorly fitted or top-dose-only effect, or another doubt; inactive = no such curve, though single readings can be large; an effect the other way counts as inactive or inconclusive.

SMILES | AMA1 RON2 block | Pf growth 96h | SARS PLP yeast | CHX counter | Shiga toxin inh | Pf growth 48h
Cc1ccc2c(c1)CNc1ccccc1O2 | -5% | -4% | -1% | 13* | 45 | nt
N#Cc1ccc(Oc2nc(Nc3ccc(F)cc3)nc(N3CCCC3)n2)cc1 | -5% | 4.1µM* | 15% | -3 | 8 | nt
CCOC(=O)c1ccc(NC(=O)CN(C)S(=O)(=O)c2ccc(Br)s2)cc1 | 0% | 20% | -49% | 16* | 23 | ?
Cc1cccc(OCc2nnc(SCC(=O)N(C(C)C)C(C)C)n2Cc2ccco2)c1C | -3% | ? | -3% | 1 | -13 | 12µM*
CCCCCc1ccc(C2=NNC(=O)CC2)cc1 | -2% | ? | -15% | 14* | nt | 59%
Cc1cccc(C)c1NC(=O)CSc1nc(C2CC2)nc2ccccc12 | -5% | -7% | 1% | -3 | -9 | -1%
CCOC(=O)c1ccc(NC(=O)CCOc2ccc(C)cc2)cc1 | -15% | nt | -2% | -2 | -12 | 16%
COc1ccc(Cl)cc1-c1cc(C(=O)Nc2ccc(C)c(NS(C)(=O)=O)c2)[nH]n1 | -1% | nt | nt | nt | nt | nt
Cc1cc2cc(CCNC(=O)c3ccc(S(=O)(=O)N4CCOCC4)cc3)c(=O)[nH]c2cc1C | -2% | 8.3µM* | -7% | -1 | 24 | ?
CSc1ncccc1C(=O)N1CCCC(CCC(=O)NCc2ccc(F)c(F)c2)C1 (stereo not given) | -6% | ? | 0% | -1 | 6 | ?
CC(=O)c1ccc(N2CCN(C(=O)c3nn(Cc4ccccc4)c(=O)c4ccccc34)CC2)cc1 | -3% | -4% | -3% | 10 | 17 | 3.7µM*
Nc1nnc(CC(=O)N/N=C/c2ccc(-c3ccc(F)cc3)o2)s1 | 47% | 24% | -4% | -2 | -1 | 25%
O=C(NCc1cc([N+](=O)[O-])ccc1O)c1cccc(NS(=O)(=O)c2ccccc2)c1 | 9% | ? | -6% | -4 | -18 | -16%
Cn1c(C23CC4CC(CC(C4)C2)C3)n[nH]c1=S | 4% | 42% | 13µM* | -1 | -2 | ?
O=C(CCCOc1ccccc1)Nc1nc2ccccc2[nH]1 | 7% | 223% | 3% | 34* | 68* | 278%
Cc1cc(C(=O)NC2CCC(C)CC2)c(C)o1 (stereo not given) | -4% | 198% | -3% | 52* | 80* | 86%
CCCC(=O)C1=C(O)C(C(=O)OC)C(C)(C)CC1=NC(C)(C)C (stereo not given) | 0% | nt | 8% | -5 | -14 | ?
O=c1[nH]c(SCCOc2ccccc2F)nc2ccccc12 | 2% | ? | 1% | 33* | 61* | 2%
COc1ccc(CC(=O)Nc2ccc3c(c2)OCO3)cc1S(=O)(=O)N1CCOCC1 | -1% | -9% | -3% | -2 | -9 | 14%
Oc1ccc(CNc2ccccc2F)c2cccnc12 | -81% | 4.1µM*! | ? | -3 | 24 | 1.5µM*
Cc1cc(C)cc(NC(=O)c2cccc(N3C(=O)C4C5C=CC(C5)C4C3=O)c2)c1 (stereo not given) | -3% | 4.7µM* | 1% | -2 | 40 | ?
O=C1CCCCc2sc(Br)c([N+](=O)[O-])c2N1 | -13% | 0% | -1% | -1 | -13 | 0%
O=C(O)Cc1cc(F)c(S(=O)(=O)N2CCN(S(=O)(=O)c3ccc4c(c3)OCCO4)CC2)cc1F | nt | nt | nt | -7 | -5 | nt
CC1CCCC(C)N1CC(C)(C)NS(=O)(=O)c1ccc(Cl)cc1 (stereo not given) | -9% | 20% | -9% | -3 | -9 | nt
CCN(C(=O)CSc1ncccc1C(=O)Oc1cccc([N+](=O)[O-])c1)c1cccc(C)c1 | -10% | -5% | 18% | -4 | -2 | -5%
SMILES | AMA1 RON2 block | Pf growth 96h | SARS PLP yeast | CHX counter | Shiga toxin inh | Pf growth 48h
O=C1/C(=C\c2ccc(O)c(O)c2)SC(=S)N1Cc1ccccc1 | ? | 33% | -11% | 11 | 14 | 13µM*
CC(CN(C)Cc1ccccc1)OC(=O)c1ccc2c(c1)OCCO2 (stereo not given) | 9% | -2% | 0% | 31* | 15 | 26%
COc1ccccc1-c1nn(-c2ccccc2)cc1C(=O)N1CCN(C(=O)c2ccco2)CC1 | -5% | -28% | 1% | nt | nt | ?
O=C(CN(CC1CCCO1)C(=O)CNS(=O)(=O)c1ccc(Cl)cc1)NCc1ccc(F)cc1 (stereo not given) | 8% | -9% | 8% | -5 | -15 | -4%
COc1ccc(/C=C2\CCCc3c2nc2ccc(C)cc2c3C(=O)O)cc1O | 3% | 16% | -2% | -1 | -2 | 8%
CCCCCCn1cc(CN2CC(N3CCN(CCO)CC3)CS2(=O)=O)nn1 (stereo not given) | -3% | nt | nt | nt | nt | nt
Cc1c(OCC(=O)NCc2ccccn2)ccc2c3c(c(=O)oc12)CCCC3 | 3% | ? | -1% | -4 | -1 | ?
Cc1[nH]c2ccccc2c1SCCNC(=O)c1ccc(S(=O)(=O)N2CCCC2)cc1 | -12% | 13µM* | 9% | -6 | -10 | ?
COc1ccc(Cl)cc1NC(=O)NNC(=O)C(=O)Nc1ccc(F)cc1 | 62% | nt | nt | nt | nt | nt
Cc1ccc(CNC(=O)C2CCN(S(=O)(=O)c3c(C)noc3/C=C/c3ccco3)CC2)cc1 | -6% | 6.6µM* | 7% | 5 | 9 | nt
CCC(CC)C(=O)NCCc1cc2cc(C)c(C)cc2[nH]c1=O | -5% | 4% | 3% | -2 | -1 | 7%
CCNC(=O)COc1ccc(CC)cc1 | -6%[11.6 µM] | 4% | 9% | 25* | 46* | 50%
Cc1ccc2[nH]c3c(c2c1)CN(C(=O)CN1CCCCC1)CC3 | -8% | -3% | -4% | -3 | 3 | ?
O=C(NCc1ccccn1)Nc1cccc(Cl)c1 | 25% | ? | 1% | 29* | 43* | nt
CCc1ccc(NC(=O)C(=O)NCCN2CCN(C(=O)c3ccco3)CC2)cc1 | -2% | ? | -15% | 7 | -4 | 8%
CC(C)(C)c1ccc(C(=O)c2c[nH]c(C(=O)NCCc3ccccn3)c2)cc1 | 5% | ? | 0% | 16 | 20 | 10µM*
